Compound activity deposited in PubChem by National Center for Advancing Translational Sciences (NCATS).
A selection: hits, their analogues and other compounds. The true share with any hit is near 7.3%.
HCMV antiviral = qHTS Assay for inhibitors of the human cytomegalovirus (HCMV); HFF cells, HCMV-luciferase reporter, 72 h; hits give low values; 410,000 tested, 4.5% active; activity change, negative = inhibition, % at 57.5 µM; in the data active = activity change below about -60%; inconclusive = no clear call, values can overlap the other calls; inactive = above about -39%
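Human foreskin fibroblasts infected with luciferase-reporter HCMV at MOI 1 PFU/cell, compounds at two doses. Luciferase measured 72 h post infection; normalized to buffer-only basal and Salinomycin (10uM) controls.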
HCV inh = qHTS Assay for Inhibitors of Hepatitis C Virus (HCV). 340,000 tested, 3.4% active. Potency, µM (highest dose often 41.8 µM), without a hit: at the top dose activity change, negative = inhibition, actives largely listed as inhibitors. Huh7.5.1 HCVcc-Cre infection, luciferase reporter, 44 h; active = well fitted inhibition curve with a large enough effect; inconclusive = small, poorly fitted or top-dose-only effect, or another doubt; inactive = no such curve, though single readings can be large or run the other way; note: potency is the fitted concentration of half-maximal effect
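After 44 h co-culture of compound, cells and HCVcc-Cre (~0.5 moi), substrate is added for 15 min at room temperature and luciferase measured over 15 sec. Cells were seeded at 1,000/well and pre-cultured 4 h.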
Vaccinia Venus = qHTS for Stage-Specific Inhibitors of Vaccinia Orthopoxvirus: Venus Reporter Primary qHTS | Vaccinia virus Venus reporter expression, fluorescence | Potency, µM (highest dose often 36.5 µM), without a hit: at the highest dose activity change, negative = inhibition, hits mostly inhibitors | 330,000 tested, 0.46% active; calls by dose curve; tested in A549 cells; note: potency is the fitted concentration of half-maximal effect; nearly all actives have a fitted effect of over 30% in size
FMDV inh = High Throughput Screening for Foot and Mouth Disease Virus Antivirals. FMDV antiviral cell-based qHTS. Potency, µM (series often up to 57.9 µM), for inactives: at the highest dose activity change, negative = inhibition, actives largely listed as inhibitors. 410,000 tested, 1.2% active. AID 1159524, 2015; calls by dose curve; tested in HEK293T cells; note: read-out not given here; potency is the fitted concentration of half-maximal effect; nearly all actives have a fitted effect of over 45% in size
VACV mCherry inh = qHTS for Stage-Specific Inhibitors of Vaccinia Orthopoxvirus: mCherry Reporter Primary qHTS. Vaccinia virus mCherry reporter infection, fluorescence. Potency, µM (doses to about 36.5 µM), without a hit: at the top dose activity change, negative = inhibition, most hits filed as inhibitors. 310,000 tested, 0.63% active; calls by dose curve; tested in A549 cells; note: potency is the fitted concentration of half-maximal effect; nearly all actives have a fitted effect of over 35% in size
Active calls of the source: *; i = inactive; ? = inconclusive; . = no result given. % is set by controls: 0 for no effect and ±100 for the full control effect.

SMILES	HCMV antiviral	HCV inh	Vaccinia Venus	FMDV inh	VACV mCherry inh
Cc1cccn2c(=O)c3cc(C(=O)NC4CCCC4)c(=N)n(CC4CCCO4)c3nc12 (configuration not stated)	-38.0	-0.9%	-5.0%	-7.3%	-8.4%
Cc1nn(-c2ccc(Cl)cc2)c(=O)c2ccccc12	117.1	5.5%	.	32.3%	.
CC1CCCC(C)N1CC(O)COC1CCC(C(C)(C)C)CC1 (configuration not stated)	0.0	12.6µM*	.	?	.
Cc1ccc(N2CCC3CC2c2cc(-c4ccc(C(F)(F)F)cc4)ccc23)cc1 (configuration not stated)	-15.0	.	-9.3%	?	-13.5%
CCOC(=O)c1sc(NC(=O)CCN2CCN(C)CC2)c(C(=O)OCC)c1C	?	14.1µM*	-9.6%	-19.6%	-5.7%
Cc1nn(C(=O)c2ccccc2)c(C)c1S(=O)(=O)N1CCOCC1	11.1	.	-7.9%	8.8%	-9.4%
CC1Cc2ccccc2N1C(=O)CSc1nnc(-c2ccccc2)c(-c2ccccc2)n1 (configuration not stated)	-83.0*	10µM*	-25.3%	?	-14.4%
CCN1CCN(Cc2ccc(NC(=O)c3cc(NC(=O)c4ccc5n[nH]nc5c4)cc(OC)c3)cc2C(F)(F)F)CC1	-7.2	-14.0%	-1.4%	-11.0%	i
COc1cccc(-c2csc(NC3OC(=O)c4c3ccc(OC)c4OC)n2)c1 (configuration not stated)	15.8	-26.9%	-15.8%	8.6%	?
CCOc1ccc(CNC(=O)C2CCCN(S(=O)(=O)N(C)c3ccc(F)cc3)C2)cc1OC (configuration not stated)	-26.2	.	-6.6%	?	-10.0%
CC(=O)OCn1ncc(N2CCOCC2)c(Br)c1=O	?	23.2%	-10.6%	-10.4%	i
N#Cc1c(N)n(C2OC(CO)C(O)C2O)c2ncnc(N)c12 (configuration not stated)	-99.0*	?	1µM*	-6.0%	?
CCOC(=O)C1(CCOc2ccccc2)CCN(Cc2ccc(C)s2)CC1	-82.0*	?	-7.1%	?	-7.3%
COc1ccc(NS(=O)(=O)c2c(F)cccc2F)cc1S(=O)(=O)N1CCOCC1	11.0	6.7%	2.3%	37.4%	-12.3%
CCOc1ccc(-n2c(-c3ccccc3)c[n+]3c2CCCCC3)cc1	-100.2*	?	.	?	.
COc1c(C)cc(Br)cc1C(=O)Nc1cccc(NC(=O)c2ccco2)c1	-15.1	6.31µM*	-22.7%	?	2.7%
CCc1ccc(NC(=O)COC(=O)C2(c3ccc(Cl)cc3)CCCC2)cc1	-12.9	?	-21.3%	20µM*	i
Cc1ccc(-c2nn(-c3ccccc3)cc2CNCc2ccccc2)cc1	-38.3	11.2µM*	?	40.6%	?
C#CC[N+](C)(C)CCCCCCCCCCCC	-97.8*	?	7.94µM*	22.4µM*	8.91µM*
CCOc1ccc(Br)cc1/C=N/O	2.5	8.91µM*	-12.0%	.	-17.3%
COc1ccc(NS(=O)(=O)c2cnc(N)nc2)cc1Cl	19.4	.	-5.6%	16.0%	-15.7%
CCOC(=O)c1cc(-c2ccc(F)cc2)n(CCC(=O)NC2CCN(Cc3ccccc3)CC2)c1C	-19.6	3.98µM*	.	-7.6%	.
COc1cccc(OC)c1C(=O)Nc1ccc(NC(=O)c2ccco2)cc1	.	15.4%	-21.3%	17.9%	?
COc1cc(CNC(=O)c2cccc(COc3ccc(Cl)cc3)c2)cc(OC)c1	-16.0	7.94µM*	-29.3%	-81.0%	?
CCN1C[C@@H]2[C@@H]3C(=O)N(Cc4ccccc4)C(=O)[C@@H]3[C@](Cc3ccccc3)(C1=O)N2C(=O)c1ccc(Cl)cc1	-69.4*	7.4%	-11.5%	58.2%	-0.3%
SMILES	HCMV antiviral	HCV inh	Vaccinia Venus	FMDV inh	VACV mCherry inh
CC(C)=CCC/C(C)=C/Cc1c(O)ccc(C(=O)/C=C/c2ccc(O)cc2)c1O	-23.6	25.1µM*	-13.0%	?	?
CCN1CCN(C(=S)Nc2ccc3nc(N4CCN(CC)CC4)cc(C)c3c2)CC1	-39.8	12.6µM*	-24.2%	-10.1%	-26.9%
COc1ccc(C(CC(=O)c2ccccc2)S(=O)(=O)c2ccc(C)cc2)cc1 (configuration not stated)	-105.4*	?	.	79.2%	.
COc1ccccc1N1CCN(S(=O)(=O)c2c(C)nc3sc(C)c(C)n3c2=O)CC1	4.7	.	-8.3%	-24.9%	-4.2%
COc1ccc(Nc2nc(N3CCCC3)nc3ccccc23)c(OC)c1	?	3.16µM*	11.2µM*	.	?
CCN(CC)CCn1c(=N)n(CC(O)COc2ccccc2)c2ccccc21 (configuration not stated)	0.0	?	-28.2%	-23.5%	-9.5%
O=C(NN=Cc1cc(Cl)ccc1[N+](=O)[O-])c1cccc2ccccc12	5.5	16.5%	-8.4%	-16.1%	-7.3%
O=C(Nc1ccc2cn[nH]c2c1)c1ccccc1F	91.6	-12.2%	-1.4%	8.8%	i
CN(Cc1ccccc1)c1nc(N)c([N+](=O)[O-])c(NCc2ccccc2)n1	?	?	-29.6%	35.5µM*	?
O=C(Cc1ccc([N+](=O)[O-])cc1)c1c(O)cc(O)cc1O	-21.6	25.4%	.	14.9%	.
O=C(C1CCN(S(=O)(=O)c2ccccc2F)CC1)N1CCN(Cc2ccc3c(c2)OCO3)CC1	-33.1	12.6µM*	.	?	.
Cc1ccc2[nH]c3c(N4CCc5ccccc5C4)ncnc3c2c1	-67.1*	3.55µM*	?	?	?
Cn1cc(Cc2ccc(C(=O)N3CCN(Cc4ccccc4)CC3)cn2)c2ccccc21	-3.2	.	.	.	.
CC(=O)c1cccc(-c2cnc3c(NC=O)cc(-c4ccc(C(=O)N5CCOCC5)cc4)cn23)c1	-4.8	.	-12.1%	-11.3%	2.1%
O=C(c1ccncc1)N1CCC2(CCN(Cc3nccs3)CC2)CC1	.	.	.	-0.4%	.
CCCOc1ccc(C(=O)Nc2ccc3c(c2)OCO3)cc1	111.1	?	.	37.6%	.
CCCCN1C(=O)C(CC(=O)NCCCN(C)C)CC(C(=O)N2CCCCCC2)=C1C (configuration not stated)	15.4	.	3.2%	-27.2%	3.7%
